Data published in PubChem BioAssay (NCATS).
Values joined by “and” are separate entries in the source; they are usually repeats but may differ in a detail not shown here. Equal entries are not always repeated. Inconclusive results are not listed. Some compounds were tested as several samples or in several runs, with calls that do not always agree. Active and inactive are the calls of the source. Unless noted, the call rests on the fitted dose curve; in most records, active means well fitted curve in the direction sought with a large enough effect; inconclusive means small, poorly fitted or top-dose-only effect, or another doubt; inactive means no such curve, though single readings can be large; an effect the other way counts as inactive or inconclusive.

Assays:
[1] = biological target: Glucocorticoid receptor (Homo sapiens) (UniProt P04150); assay: GR-GFP Redistribution (AID 450;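 active means compounds whose dose series gives a full or clear partial fitted curve of increased nuclear translocation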; further: potency means the concentration at half of the fitted maximal effect); details: U2OS GR-GFP nuclear translocation, laser cytometry, 2 h
[2] = biological target: Glucocorticoid receptor (Homo sapiens) (UniProt P04150); assay: GR-EFC Redistribution (AID 451; calls by dose curve; further: potency means the concentration at half of the fitted maximal effect); details: CHO-K1 GR-EFC translocation, beta-gal luminescence, 2 h
How it was run: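 CHO-K1 cells expressing nuclear EA and GR-ED fragments of b-gal; compounds titrated up to 46 uM final, 2 h at 37 C. GR nuclear translocation read as complemented b-gal luminescence after 1 h RT detection.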

[3] = biological target: Ubiquitin carboxyl-terminal hydrolase 1 (Homo sapiens) (UniProt O94782); assay: Inhibitors of USP1/UAF1: Pilot qHTS (AID 504865); further: nearly all actives have a fitted effect of over 35% in size; further: potency means the concentration at half of the fitted maximal effect
How it was run: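 In 50mM HEPES pH 7.8 containing 0.5mM EDTA, 1mM TCEP, 0.1 mg/ml BSA and 0.01% Tween-20, 1nM USP1/UAF1 is exposed to compound for 15 min, then Ub-Rho (150nM final) is added and fluorescence is read over time.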

[4] = biological target: DNA dC->dU-editing enzyme APOBEC-3G (Homo sapiens) (UniProt Q9HC16); assay: qHTS for inhibitors of Vif-A3G interactions: Validation (AID 588379); further: 0% is about no effect
How it was run: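 Yellow fluorescence (Ex 488, Em 500-530) of Vif-coexpressing HeLa A3G-eYFP cells, scanned by Acumen cytometer, reports blocked A3G degradation. Cells plated at 700/well overnight at 37 deg C before compound addition, then a further overnight compound incubation at 37 deg C.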

[5] = tested on: Zika virus NS2B-NS3 protease; assay: Primary screen GU AMC qHTS for Zika virus inhibitors (AID 1347154);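 further: 0% = no-inhibitor control and -100% = no-enzyme control; nearly all actives have a fitted effect of over 70% in size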
How it was run: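 Unlinked Zika NS2B hydrophilic domain–NS3 protease complex at 25 nM in 10 mM Tris-HCl pH 8.0, 0.01% Tween 20, with an AMC peptide substrate. Fluorescence change (340/450 nm) over 15 min at room temperature, normalized to controls, fitted to 4-parameter Hill.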

[6] = biological target: Mitogen-activated protein kinase 10 (Mus musculus) (UniProt Q61831); assay: JNK3 AlphaScreen Assay (AID 530; active means well fitted curve in either direction with a large enough effect, not every such curve was filed as active;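 further: kinase came from lysate of stimulated human HepG2 cells; signal reports phosphorylation of biotinylated GST-cJun 1-79 at Ser73 with 10 µM ATP; on the % scale 0 is the no-effect control and ±100 the full control effect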)
How it was run: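 Activity was read by AlphaScreen after JNK3-containing HepG2 lysate (cytokine pre-activated) phosphorylated biotinylated GST-cJun with 10 uM ATP at room temperature. Phospho-Ser73 cJun antibody with Protein-A acceptor beads provided detection.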

[7] = biological target: Cytochrome P450 2D6 (Homo sapiens) (UniProt P10635); assay: qHTS Assay for Inhibitors and Substrates of Cytochrome P450 2D6 (AID 891); further: nearly all actives have a fitted effect of over 60% in size; further: potency means the concentration at half of the fitted maximal effect
How it was run: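 Luminescent read-out of luciferin formed by 5 nM human CYP2D6 demethylating 30 uM Luciferin-ME EGE (Km level) over 60 min at room temperature after NADPH regeneration addition. Data normalized to full inhibition by 1.43 uM quinidine.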

[8] = AP1 Signaling Pathway (AID 357; active means well fitted curve in either direction with a large enough effect, not every such curve was filed as active; further: on the % scale 0 is the no-effect control and ±100 the full control effect); details: ME-180 AP-1-bla reporter, EGF-induced, beta-lactamase ratio, 5 h; at 17.2 µM (top of the series)
How it was run: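 Titration-series screen for positive or negative modulators of EC50 EGF-induced signaling in ME-180 cells carrying an AP-1-driven beta-lactamase reporter. After 5 hours at 37 degrees Celsius, CCF4 460nm/530nm emission ratio gave %Activity; AC50 values derived.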

[9] = biological target: Cytochrome P450 1A2 (Homo sapiens) (UniProt P05177); assay: p450-cyp1a2 (AID 410; calls by dose curve; further: potency means the concentration at half of the fitted maximal effect)
How it was run: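 Luminescent demethylation readout: Luciferin-ME (100uM, equal to Km) turned over by 20nM CYP1A2 for 60 min at room temperature after NADPH regeneration addition, following 10 min compound preincubation. Normalization used 57 uM furafylline as full inhibition.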

[10] = NFAT Signaling Pathway (AID 444; active means well fitted curve in either direction with a large enough effect, not every such curve was filed as active;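 further: carbachol stimulus at about its EC50 of 1 µM final; on the % scale 0 is the no-effect control and ±100 the full control effect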); details: Jurkat NFAT-bla M1, carbachol, beta-lactamase ratio, 5 h; at 17.2 µM (top of the series)
How it was run: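 Jurkat cells with NFAT-driven β-lactamase reporter and co-expressed M1 receptor, stimulated with carbachol (final 1 uM, ~EC50), compound titration, 5 h at 37 °C. CCF4 loaded 1 h at RT; 460/530 nm ratio gave %activity and AC50.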

[11] = Stat Signaling Pathway (AID 446; active means well fitted curve in either direction with a large enough effect, not every such curve was filed as active;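 further: ME-180 cervical cancer cells given 40 pM IL-6 alongside compound; SIE-controlled beta-lactamase reporter measured as 460/530 nm FRET emission ratio; on the % scale 0 is the no-effect control and ±100 the full control effect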); details: ME-180 (cervical carcinoma) SIE beta-lactamase reporter, IL-6 stimulated, 5 h; at 17.2 µM (top of the series)
How it was run: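 Compound effects on IL-6-induced STAT reporter activity were measured in ME-180 cells. After overnight culture, cells were co-treated with 40 pM IL-6 for 5 hrs before beta-lactamase substrate loading at room temperature.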

[12] = biological target: 3',5'-cyclic-AMP phosphodiesterase 4B (Homo sapiens) (UniProt Q07343); assay: qHTS Assay for Inhibitors of PDE-IV (AID 607; active means well fitted activation curve with a large enough effect in the main read-out, with a control signal flat, not every such curve was filed as active; further: % of control where 0% means no effect)
How it was run: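 ACTOne HEK293 cells carry a modified cAMP-gated CNG channel and express endogenous PDE4; plated 1000 cells/well, compounds up to 22.9 uM final. Membrane-potential dye fluorescence (ex 535/em 590) was read; parental cells received 10 uM forskolin + 100 uM RO 20-1724.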

[13] = biological target: Cytochrome P450 2C9 (Homo sapiens) (UniProt P11712); assay: qHTS Assay for Inhibitors and Substrates of Cytochrome P450 2C9 (AID 883); further: on the % scale 0 is the no-effect control and ±100 the full control effect; nearly all actives have a fitted effect of over 60% in size
How it was run: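 Signal: luciferase luminescence reporting luciferin produced by CYP2C9. Conditions: 10nM enzyme, Luciferin-H 100uM at KM, 25mM KPO4, 37C, 60 min NADPH-driven reaction. Reference: 57uM sulphaphenazole as 100% inhibition.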

[14] = biological target: Cytochrome P450 3A4 (Homo sapiens) (UniProt P08684); assay: qHTS Assay for Inhibitors and Substrates of Cytochrome P450 3A4 (AID 884); further: potency means the concentration at half of the fitted maximal effect; nearly all actives have a fitted effect of over 50% in size
How it was run: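 Luminescent readout of luciferin produced by CYP3A4 (20 nM) dealkylation of Luciferin-PPXE, 25 uM (its KM). NADPH-driven reaction ran 60 min at RT after 10 min compound preincubation; data scaled to 57 uM ketoconazole as 100% inhibition.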

[15] = biological target: Cytochrome P450 3A4 (Homo sapiens) (UniProt P08684); assay: qHTS Assay for Activators of Cytochrome P450 3A4 (AID 885); further: nearly all actives have a fitted effect of over 65% in size
How it was run: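 CYP3A4 activity: Luciferin-PPXE O-dealkylation, 25uM substrate, 200mM KPO4, RT throughout. Read-out is luciferase luminescence; higher values reflect activation.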

[16] = biological target: Cytochrome P450 2C19 (Homo sapiens) (UniProt P33261); assay: qHTS Assay for Inhibitors and Substrates of Cytochrome P450 2C19 (AID 899); further: nearly all actives have a fitted effect of over 60% in size; further: potency means the concentration at half of the fitted maximal effect
How it was run: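 Signal comes from luciferase acting on luciferin released by CYP2C19-mediated hydroxylation of Luciferin-H EGE, 10uM (KM). Assay mix: 5nM enzyme, 50mM KPO4; 60 min at 37C with NADPH regeneration. Data normalized against 57uM ketoconazole.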

[17] = qHTS Assay for Lipid Storage Modulators (AID 1519; calls by dose curve); details: Drosophila S3 cells, BODIPY lipid droplet/cell ratio, laser cytometry, cells loaded with oleic acid
How it was run: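 Cells seeded at 5,000 per well were treated with compounds over a concentration series and loaded with oleic acid (400 uM, as added). Lipid droplet fluorescence (488 nm excitation, 500-530 nm channel) was read by laser-scanning cytometry and normalized to 20 uM Triacsin C.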

[18] = Confirmatory screen GU Rhodamine qHTS for Zika virus inhibitors qHTS (AID 1347157); further: potency means the concentration at half of the fitted maximal effect; nearly all actives have a fitted effect of over 70% in size
How it was run: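 Buffer 10 mM Tris-HCl pH 8.0, 0.01% Tween 20. Unlinked protease 25 nM; compound preincubation 15 min, RT, protected from light. Substrate Rhod110, 1.5 microM; ~15% conversion in 15 min.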

[19] = ZIKV-mCherry secondary qHTS for Zika virus inhibitors (AID 1347158); further: top concentration of the series differs between compounds
How it was run: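 Percent infection is the share of Hoechst-identified Vero nuclei with mCherry signal above 450 RFU (3 SD over negative controls). Cells were infected with recombinant ZIKV-mCherry at MOI 1 after compound addition and imaged 48–72 h later.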

[20] = Confirmatory screen NINDS Rhodamine qHTS for Zika virus inhibitors (AID 1347161); further: potency means the concentration at half of the fitted maximal effect; nearly all actives have a fitted effect of over 60% in size
How it was run: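 Rhodamine110-peptide cleavage (1.5 µM substrate) by 25 nM linked NS2B-NS3 enzyme at pH 8.0 (Tris, Tween 20), after 15 min RT preincubation with compounds; 15-min fluorescence change normalized to controls and Hill-fitted.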

[21] = tested on: Zika virus NS2B-NS3 protease (linked); assay: 384 well plate NINDS AMC confirmatory qHTS for Zika virus inhibitors (AID 1347163); further: potency means the concentration at half of the fitted maximal effect; nearly all actives have a fitted effect of over 50% in size
How it was run: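 Fluorescence at 355/460 nm was read after 25 minutes of cleavage of 30 microM Ac-VKTGKR-AMC at room temperature, in the dark. Before substrate addition, compounds (up to 1 mM final) sat ~15 minutes with 5, 30 or 60 nM linked protease. Signals were normalized to no-enzyme and no-inhibitor wells.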

[22] = tested on: Zika virus NS2B-NS3 protease (linked construct); assay: 384 well plate NINDS Rhodamine confirmatory qHTS for Zika virus inhibitors (AID 1347164);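 further: fluorescence from protease cleavage of Ac-LKRR-rhodamine 110 substrate; top concentration of the series differs between compounds; plate controls were no-inhibitor control for no effect and no-enzyme control for full effect; nearly all actives have a fitted effect of over 65% in size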
How it was run: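 Enzyme (final 5/30/60 nM) + cpd (DMSO), ~15 min; add Ac-LKRR-Rd 10 microM final; 25 min RT, dark; FI ex 485/em 538; normalized to no-enzyme, no-inhibitor ctrls; aprotinin intraplate ctrl.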

[23] = Tertiary RLuc qRT-PCR qHTS assay for Zika virus inhibitors (AID 1347169); further: top concentration of the series differs between compounds; on the % scale 0 is the no-effect control and ±100 the full control effect; nearly all actives have a fitted effect of over 55% in size
How it was run: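 Vero, 1,000 cells/well, o/n 37 C; cpd pinned in DMSO; ZIKV-RLuc Cambodian, MOI 1-2, 48-72 h 37 C; live-cell RLuc substrate, lum read at 1-1.5 h.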

[24] = Confirmatory qHTS for small molecule stabilizers of the endoplasmic reticulum resident proteome: Secreted ER Calcium Modulated Protein (SERCaMP) assay (AID 1508628); further: potency means the concentration at half of the fitted maximal effect; nearly all actives have a fitted effect of over 40% in size
How it was run: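 Reporter secretion upon ER calcium depletion (100 nM thapsigargin, 4 h, 37C) is measured as medium luminescence with coelenterazine, after 16 h compound pretreatment of SH-SY5Y-GLuc-SERCaMP cells; primary at three concentrations up to 38.3 uM, follow-up at 11 (up to 76.6 uM).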

[25] = Primary qHTS for small molecule stabilizers of the endoplasmic reticulum resident proteome: Secreted ER Calcium Modulated Protein (SERCaMP) assay (AID 1508630); further: on the % scale 0 is the no-effect control and ±100 the full control effect
How it was run: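 The SH-SY5Y reporter protocol was run at 3 concentrations up to 38.3 uM (primary) or 11 concentrations (follow-up): 16 h compound, 100 nM thapsigargin for 4 h, then extracellular luciferase luminescence.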

Glucocorticoid receptor (Homo sapiens), sequence (P04150 whole entry, looked up, the tested form may be a part): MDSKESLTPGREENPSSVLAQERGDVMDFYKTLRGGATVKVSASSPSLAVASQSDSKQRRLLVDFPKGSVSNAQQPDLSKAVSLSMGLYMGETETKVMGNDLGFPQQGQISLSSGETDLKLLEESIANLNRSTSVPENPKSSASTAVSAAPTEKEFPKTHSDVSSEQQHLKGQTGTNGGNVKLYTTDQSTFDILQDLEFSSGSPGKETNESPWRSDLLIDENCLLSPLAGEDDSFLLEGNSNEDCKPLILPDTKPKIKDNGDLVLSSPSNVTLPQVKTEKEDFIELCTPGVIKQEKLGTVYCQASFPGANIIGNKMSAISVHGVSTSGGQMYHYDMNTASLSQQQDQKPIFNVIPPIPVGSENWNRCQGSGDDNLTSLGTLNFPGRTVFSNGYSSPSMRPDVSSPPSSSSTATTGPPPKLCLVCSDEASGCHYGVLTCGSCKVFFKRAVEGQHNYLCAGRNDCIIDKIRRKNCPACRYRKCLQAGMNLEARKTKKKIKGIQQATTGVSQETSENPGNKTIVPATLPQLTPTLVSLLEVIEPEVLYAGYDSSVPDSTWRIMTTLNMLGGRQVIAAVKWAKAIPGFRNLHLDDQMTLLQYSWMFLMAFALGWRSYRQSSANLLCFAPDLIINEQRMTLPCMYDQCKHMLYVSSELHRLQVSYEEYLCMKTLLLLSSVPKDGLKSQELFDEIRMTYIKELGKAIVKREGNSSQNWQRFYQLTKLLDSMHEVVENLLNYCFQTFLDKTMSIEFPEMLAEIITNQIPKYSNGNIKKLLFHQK
DNA dC->dU-editing enzyme APOBEC-3G (Homo sapiens), sequence (Q9HC16 whole entry, looked up): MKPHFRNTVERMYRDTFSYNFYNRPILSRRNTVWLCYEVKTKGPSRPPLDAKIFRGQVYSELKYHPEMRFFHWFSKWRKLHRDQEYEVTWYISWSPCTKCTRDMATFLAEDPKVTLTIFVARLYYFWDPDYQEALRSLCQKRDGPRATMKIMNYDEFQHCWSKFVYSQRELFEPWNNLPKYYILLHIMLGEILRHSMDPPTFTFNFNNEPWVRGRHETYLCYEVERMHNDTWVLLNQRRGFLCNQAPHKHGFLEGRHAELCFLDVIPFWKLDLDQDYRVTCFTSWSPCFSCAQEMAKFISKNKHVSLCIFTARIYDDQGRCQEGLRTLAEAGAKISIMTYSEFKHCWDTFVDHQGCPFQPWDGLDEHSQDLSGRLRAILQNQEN
Ubiquitin carboxyl-terminal hydrolase 1 (Homo sapiens), sequence (O94782 whole entry, looked up): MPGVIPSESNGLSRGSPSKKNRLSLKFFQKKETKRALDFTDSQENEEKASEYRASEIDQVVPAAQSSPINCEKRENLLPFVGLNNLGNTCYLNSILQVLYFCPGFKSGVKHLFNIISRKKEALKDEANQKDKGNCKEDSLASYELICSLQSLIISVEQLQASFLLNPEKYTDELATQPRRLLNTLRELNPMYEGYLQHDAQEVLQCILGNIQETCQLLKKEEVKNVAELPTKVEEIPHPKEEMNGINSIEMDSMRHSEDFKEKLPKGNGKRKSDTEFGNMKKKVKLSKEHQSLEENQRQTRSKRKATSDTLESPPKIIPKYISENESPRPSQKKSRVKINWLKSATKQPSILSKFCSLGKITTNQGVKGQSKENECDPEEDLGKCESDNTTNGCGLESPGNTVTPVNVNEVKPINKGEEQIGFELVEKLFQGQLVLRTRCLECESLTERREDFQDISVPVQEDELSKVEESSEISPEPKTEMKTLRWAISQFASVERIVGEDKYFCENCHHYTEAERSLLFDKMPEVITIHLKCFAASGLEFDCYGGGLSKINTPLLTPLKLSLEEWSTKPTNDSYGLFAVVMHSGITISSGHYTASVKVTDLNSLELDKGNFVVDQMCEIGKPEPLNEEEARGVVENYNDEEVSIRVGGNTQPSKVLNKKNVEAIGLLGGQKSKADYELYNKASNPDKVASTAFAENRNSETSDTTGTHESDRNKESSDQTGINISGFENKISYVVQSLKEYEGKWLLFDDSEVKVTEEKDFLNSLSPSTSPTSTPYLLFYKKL
Cytochrome P450 3A4 (Homo sapiens), sequence (P08684 whole entry, looked up): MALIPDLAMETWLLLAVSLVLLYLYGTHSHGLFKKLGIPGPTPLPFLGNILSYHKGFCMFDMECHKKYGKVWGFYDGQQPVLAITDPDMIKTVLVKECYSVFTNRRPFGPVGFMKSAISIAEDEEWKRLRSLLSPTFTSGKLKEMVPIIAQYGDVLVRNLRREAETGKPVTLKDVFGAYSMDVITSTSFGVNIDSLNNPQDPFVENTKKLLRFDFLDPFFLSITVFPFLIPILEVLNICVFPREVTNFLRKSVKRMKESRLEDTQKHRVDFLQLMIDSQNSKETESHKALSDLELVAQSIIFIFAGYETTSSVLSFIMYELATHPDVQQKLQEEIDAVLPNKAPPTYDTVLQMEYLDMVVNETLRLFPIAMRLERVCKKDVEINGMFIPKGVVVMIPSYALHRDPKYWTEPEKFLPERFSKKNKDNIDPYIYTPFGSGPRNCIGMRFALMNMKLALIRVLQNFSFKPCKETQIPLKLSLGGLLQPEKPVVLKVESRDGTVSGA
Cytochrome P450 2D6 (Homo sapiens), sequence (P10635 whole entry, looked up): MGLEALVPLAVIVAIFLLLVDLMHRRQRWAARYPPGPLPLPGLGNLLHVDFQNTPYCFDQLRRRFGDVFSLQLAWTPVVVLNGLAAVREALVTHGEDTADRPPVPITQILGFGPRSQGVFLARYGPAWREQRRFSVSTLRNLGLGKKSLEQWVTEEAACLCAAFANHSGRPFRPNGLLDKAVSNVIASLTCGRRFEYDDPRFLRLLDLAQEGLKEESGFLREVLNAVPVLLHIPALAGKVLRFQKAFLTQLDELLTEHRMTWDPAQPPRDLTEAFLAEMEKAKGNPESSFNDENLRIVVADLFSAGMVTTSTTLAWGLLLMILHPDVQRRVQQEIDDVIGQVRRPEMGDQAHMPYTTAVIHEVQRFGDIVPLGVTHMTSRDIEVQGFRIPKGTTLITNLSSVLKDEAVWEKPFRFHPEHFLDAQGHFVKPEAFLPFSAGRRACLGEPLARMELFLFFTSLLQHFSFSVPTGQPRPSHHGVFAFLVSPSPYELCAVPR
Cytochrome P450 2C19 (Homo sapiens), sequence (P33261 whole entry, looked up): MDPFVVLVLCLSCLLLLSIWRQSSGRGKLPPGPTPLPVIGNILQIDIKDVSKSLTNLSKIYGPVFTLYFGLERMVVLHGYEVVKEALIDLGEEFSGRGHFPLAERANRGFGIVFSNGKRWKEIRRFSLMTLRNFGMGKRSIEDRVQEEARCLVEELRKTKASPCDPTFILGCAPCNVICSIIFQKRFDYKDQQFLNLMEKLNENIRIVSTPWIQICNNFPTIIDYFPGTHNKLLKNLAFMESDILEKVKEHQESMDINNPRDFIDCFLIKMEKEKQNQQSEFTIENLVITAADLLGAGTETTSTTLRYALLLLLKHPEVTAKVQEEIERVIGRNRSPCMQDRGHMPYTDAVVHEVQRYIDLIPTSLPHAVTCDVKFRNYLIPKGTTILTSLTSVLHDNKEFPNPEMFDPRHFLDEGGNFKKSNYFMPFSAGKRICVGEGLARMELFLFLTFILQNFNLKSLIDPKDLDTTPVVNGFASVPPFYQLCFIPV
3',5'-cyclic-AMP phosphodiesterase 4B (Homo sapiens), sequence (Q07343 whole entry, looked up): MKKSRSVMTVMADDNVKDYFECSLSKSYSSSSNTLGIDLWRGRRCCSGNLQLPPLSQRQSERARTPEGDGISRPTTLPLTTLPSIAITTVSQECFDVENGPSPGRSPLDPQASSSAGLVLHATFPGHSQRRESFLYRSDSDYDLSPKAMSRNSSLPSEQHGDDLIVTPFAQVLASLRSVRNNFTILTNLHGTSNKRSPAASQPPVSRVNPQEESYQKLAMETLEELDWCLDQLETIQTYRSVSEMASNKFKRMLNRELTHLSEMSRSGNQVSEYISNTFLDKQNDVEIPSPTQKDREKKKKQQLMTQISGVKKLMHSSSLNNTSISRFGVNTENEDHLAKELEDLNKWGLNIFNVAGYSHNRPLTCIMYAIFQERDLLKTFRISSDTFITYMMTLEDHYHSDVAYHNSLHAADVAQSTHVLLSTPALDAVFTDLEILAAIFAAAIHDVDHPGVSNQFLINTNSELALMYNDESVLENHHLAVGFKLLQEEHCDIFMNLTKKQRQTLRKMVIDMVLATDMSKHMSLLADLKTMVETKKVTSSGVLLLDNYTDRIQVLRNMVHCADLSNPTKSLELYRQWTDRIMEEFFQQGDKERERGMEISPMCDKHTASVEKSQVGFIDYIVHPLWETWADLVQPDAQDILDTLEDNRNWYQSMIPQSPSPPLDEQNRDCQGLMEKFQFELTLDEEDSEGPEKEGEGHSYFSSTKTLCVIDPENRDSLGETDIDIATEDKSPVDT
Cytochrome P450 1A2 (Homo sapiens), sequence (P05177 whole entry, looked up): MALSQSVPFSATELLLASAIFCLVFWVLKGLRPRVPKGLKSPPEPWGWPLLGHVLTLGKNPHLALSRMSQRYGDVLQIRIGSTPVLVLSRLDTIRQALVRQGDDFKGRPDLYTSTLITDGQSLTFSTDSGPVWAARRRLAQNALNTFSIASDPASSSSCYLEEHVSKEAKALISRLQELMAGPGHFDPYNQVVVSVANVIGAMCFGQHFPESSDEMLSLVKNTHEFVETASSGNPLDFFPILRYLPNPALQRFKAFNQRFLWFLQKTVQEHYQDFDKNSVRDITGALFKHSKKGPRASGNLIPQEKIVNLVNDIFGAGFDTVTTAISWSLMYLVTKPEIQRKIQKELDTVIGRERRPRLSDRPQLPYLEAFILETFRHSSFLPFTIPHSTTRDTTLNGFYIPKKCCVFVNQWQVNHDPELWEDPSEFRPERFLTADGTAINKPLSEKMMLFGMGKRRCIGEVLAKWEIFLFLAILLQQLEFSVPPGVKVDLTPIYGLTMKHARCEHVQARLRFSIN

c1cc2c3c(c1)c1c(n3CCNC2)CCCC1
inactive: Potency [1] > 46 µM | Potency [2] > 46 µM | Potency [3] | Potency [4] | Potency [5]

CNc1ncnc2c1ncn2[C@H]1C[C@H](OP(=O)(O)O)[C@H](COP(=O)(O)O)O1
inactive: Potency [1] > 46 µM | Potency [2] > 46 µM | Potency [6] | Potency [3] | Potency [4] | Potency [5]
active: Potency [7] 5.01 µM

COc1cc(-c2ccc(N=Nc3ccc4c(S(=O)(=O)O)cc(S(=O)(=O)O)c(N)c4c3O)c(OC)c2)ccc1N=Nc1ccc2c(S(=O)(=O)O)cc(S(=O)(=O)O)c(N)c2c1O
1.95%: max response ([17]; measured here: cell count channel max response)
8.3%: max response ([17]; measured here: lipid channel max response)
3.98 µM (active) and inactive: Potency [16]
inactive: activity change, negative = inhibition [8] 15% | activity change, negative = inhibition [10] 0.00688% | activity, negative = inhibition [11] -15.7% | Potency [1] > 20.6 µM and > 46 µM | Potency [2] > 20.6 µM and > 46 µM | Potency [12] | Potency [13] | Potency [15] | Potency [7] | activity change, negative = inhibition ([17]; at 25.7 µM (top of the series)) 3.4% | Potency [4] | Potency [19] | Potency [22] | Potency [23] | activity change, negative = inhibition [25] -28.6% [at 7.35 µM]
active: Potency [9] 12.6 µM and 20 µM | Potency [14] 15.8 µM | Potency [3] 17.8 µM and 8.91 µM | Potency [18] 2.82 µM | Potency [20] 2 µM | Potency [21] 7.08 µM | Potency [24] 28.2 µM
